Measured values published in PubChem BioAssay (NCI).
This is part of a sample that, as a whole, favours compounds with a hit. Of some 83,000 tested, about 20% had one in any assay.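 A percent growth of 40 corresponds to 60% growth inhibition; 0 means no net growth; -100 means all cells died. Active threshold: below 10.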 Values without a mark were called inactive. Activity calls are given as the source filed them.

Tested on: HT29 colon
Test: NCI-60 one-dose screen, 48 h (100 = growth as untreated, 0 = no growth, -100 = all killed)
Conditions: 10 µM unless noted
Method: Growth inhibition of the HT29 human tumor cell line is measured as a screen for anti-cancer activity. Cells are grown in 96 well plates and exposed to the test compound for 48 hours. Compounds are tested at a single concentration, which is 10^-5 M for most compounds. The reported endpoint is percent growth (GI% or GIPRCNT), where numbers from 0 - 100% represent growth inhibition, and numbers from -100% - 0 represent cell death. For example, a value of 40 represents 60% growth inhibition. A value of 0 means no net growth occurred over the course of the experiment. A value of -40 indicates 40% of cells at the beginning of the experiment died by the end of the experiment. A value of -100 means all cells are dead at the end of the experiment.
NCI-60 Human Tumor Cell Lines Screen was performed using the standard one-dose NCI protocol, which is described in more detail at https://dtp.cancer.gov/discovery_development/nci-60/default.htm.
Compounds with GIPRCNT values below 10 were considered active. Activity score was based on GIPRCNT using the following formula: […]
Score is 0 for GIPRCNT values of 100 or above, 50 for GIPRCNT values of 0, and 100 for GIPRCNT values of -100.

Row | SMILES | growth
1 | S=C(S)NCCc1c[nH]c2ccccc12 | 110%
2 | CN(CCCCCl)P(=O)(OCc1ccc([N+](=O)[O-])o1)C(F)(F)C[C@H](NC(=O)CNC(=O)c1ccc(N=[N+]=[N-])cc1)C(=O)NCCc1ccc(O)cc1 (stereo not given in full) | 86.3%
3 | Cn1cc(-c2cnc3ccc(NC(=O)Nc4ccc(F)c(Br)c4)cc3n2)cn1 | 40%
4 | COc1ccc(C2CC(c3ccc(OC)cc3OC)=NN2c2ccc(S(N)(=O)=O)cc2)cc1 (stereo not given) | 71.8%
5 | N[C@@H]1CCN(C(=O)c2cc3cc(Cl)c(F)c(F)c3[nH]2)C1 | 88%
6 | Cc1ccc(-c2cc3nc(C(Cl)Cl)nc(-c4ccccc4C)n3n2)cc1 | 8.13% (active)
7 | O=c1[nH]c2ccc(Br)cc2c2c1C(c1ccc(Cl)cc1)c1c(ncn3nc(-c4ccco4)nc13)O2 (stereo not given) | 73%
8 | COc1ccc(/C=C2\N=C(c3ccccc3)N(C(=O)c3ccccc3O)NC2=O)cc1 | 104%
9 | COc1ccc(-c2nc(SCCC(C)C)nc(Nc3ccc(F)c(Cl)c3)c2C#N)cc1 | 75.9%
10 | O=S(=O)(NCCNc1nccc(-c2c(-c3ccc(F)cc3)nc3sccn23)n1)c1ccc(F)cc1 | 52.1%
11 | COc1ccc(-c2nc(/C=N/Nc3cc(C)nc4ccc(Br)cc34)c(C)o2)cc1 | -76.2% (active)
12 | C/C=C(\C)C(C(=O)NC1CCCCC1)N(C(=O)C1CCc2cc(F)ccc2O1)c1ccc(Cl)cc1 (stereo not given) | 98.7%
13 | CC(C)(C)n1cc(-c2ccnc(NCCCNS(=O)(=O)c3ccc(Br)cc3)c2)c(-c2cccc(O)c2)n1 | 1.23% (active)
14 | COC(=O)c1nc(-c2ccccc2)oc1S(=O)(=O)N1CCN(c2cccc(Cl)c2)CC1 | 50.8%
15 | CCO/C=N/C1=C(C#N)C(c2ccc(Cl)cc2)c2c(c3ccccc3n(C)c2=O)O1 (stereo not given) | 35%
16 | O=C(O)c1cn(C2CC2)c2cc(N3CCN(C(=O)/C=C/c4ccc(Cl)cc4)CC3)c(F)cc2c1=O | 82.1%
17 | COc1cc(NCCCCCN)c2ncccc2c1 | 118%
18 | CC(C)(C)NCCC(O)c1cc2c(Cl)cc(Cl)cc2c2cc(C(F)(F)F)ccc12 (stereo not given) | -80.3% (active)
19 | C=CCn1cc(-c2nc3ccccc3s2)c2cc(-c3ccc4c5c(cccc35)C(=O)N(CCN3CCNCC3)C4=O)ccc21 | 11%
20 | COc1cc2c(cc1OCCCCCn1c3ccccc3c3ccccc31)N=C[C@@H]1CCCN1C2=O | -45.8% (active)

Row | SMILES | growth
21 | CC(C)c1ccc2occ(C=C3C(=O)NC(=O)NC3=O)c(=O)c2c1 | 94.7%
22 | S=c1[nH]nc(-c2cc3ccc2CCc2ccc(cc2)CC3)n1-c1ccccc1 | 90.8%
23 | CCC(=O)OC1=CN2C(=NC(c3ccc(N)cc3)=CC2c2cc(OC)c(OC)c(OC)c2)S1 (stereo not given) | 3.44% (active)
24 | COc1cc(Nc2nc(N[C@H]3CCCC[C@@H]3N)nc3cc[nH]c(=O)c23)cc(OC)c1 | 7.69% (active)
25 | O=C(Nc1cccc(-n2cc(-c3ccncc3)c(-c3ccc(Cl)c(O)c3)n2)c1)Nc1cc(C(F)(F)F)cc(C(F)(F)F)c1 | -56% (active)
26 | COc1ccc(/C=N\NC(=O)CN2CCN(c3cc4c(cc3F)c(=O)c(C(=O)N/N=C/c3ccc(OC)c(OC)c3)cn4C3CC3)CC2)cc1OC | 6.97% (active)
27 | COc1cccc(CC(C)=C(c2ccc(OCCN3CCCCC3)cc2)c2ccc(OCCN3CCCCC3)cc2)c1 | -77.9% (active)
28 | COc1ccc(/C=C\c2cc(OC)c(OC)c(OC)c2)cc1OC(=O)c1cccc(Cn2cc(CCOC(=O)c3cccc(Cn4nnc5c4C(=O)c4ccccc4C5=O)c3)nn2)c1 | 12.2%
29 | CCN1CCN(c2nc(NNC(=O)c3ccccc3)nc(N3CCN(C(c4ccccc4)c4ccccc4)CC3)n2)CC1 | 1.28% (active)
30 | COc1ccc(N=Cc2c(O)ccc3c2oc2cc(Cl)c(O)c(Cl)c23)cc1 | 105%
31 | COc1ccc(C(=O)N2NC(=O)/C(=C/c3ccc(F)cc3)N=C2c2ccccc2)cc1 | 94.6%
32 | Cc1cc(C2(c3cc(C)c(O)cc3C)OS(=O)(=O)c3ccccc32)c(C)cc1O | 92.9%
33 | COc1cc(NC(N)=NCCC(C)(C)Oc2ccc(C(F)(F)F)cc2)ncc1C#N | -79.4% (active)
34 | CC(C)(C)n1cc(-c2ccnc(NCCCNS(=O)(=O)c3ccccc3)c2)c(-c2cccc(O)c2)n1 | 8.45% (active)
35 | O=C(Nc1cccc(-n2cc(-c3ccncc3)c(-c3ccc(Cl)c(O)c3)n2)c1)c1ccccc1 | 53.5%
36 | O=[N+]([O-])c1cccc(-c2nc3sccn3c2-c2ccnc(NCCCNS(=O)(=O)c3ccc(C(F)(F)F)cc3)n2)c1 | 36.8%
37 | COc1ccc(-c2cc(-c3ccccc3)nc(SCCCC(=O)NO)n2)cc1OC | 15.1%
38 | CCCCCCN1CSC(=S)N(CCCCCC)C1 | 115%
39 | O=C(c1ccccc1)c1c(/C=C/c2ccccc2)c2ccccc2[nH]c1=O | 106%
40 | COc1ccc(-c2nc(/C=C3/C(=O)Nc4ccc(F)cc43)c3ccccn23)cc1 | 103%
